A word on the AC50: it is the concentration giving half of the maximal activity seen.

Details in all cases: mRNA level, 48 h; actives raise or lower the signal
Read-out in experiment [1]: Potassium channel subfamily K member 1 (KCNK1), KCNK1 (gene 3775)
Kind of experiment: LTEA_HepaRG_KCNK1: Life Technologies and Expression Analysis (LTEA) Assay for Potassium channel subfamily K member 1 (KCNK1) using HepaRG (AID 2283511). An outline of the steps:
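HepaRG, 48 h exposure, 8-pt half-log series top 100 uM, 0.5% DMSO vehicle, duplicates. Readout: KCNK1 transcript by qRT-PCR (Fluidigm array), housekeeping-normalized; bidirectional curve fit relative to DMSO baseline.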

Read-out in experiment [2]: Keratin 19 (KRT19), KRT19 (gene 3880)
The experiment is described as follows: LTEA_HepaRG_KRT19: Life Technologies and Expression Analysis (LTEA) Assay for Keratin 19 (KRT19) using HepaRG (AID 2283512). The method in brief:
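KRT19 transcript measured by TaqMan qRT-PCR, referenced to three housekeeping genes, after HepaRG cells received test chemicals for 48 h. Eight half-log concentrations, top 100 uM, 0.5% DMSO vehicle; increases and decreases both fitted.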

Read-out in experiment [3]: JUN Transcription Factor, JUN (gene 3725)
The experiment is described as follows: LTEA_HepaRG_JUN: Life Technologies and Expression Analysis (LTEA) Assay for JUN Transcription Factor using HepaRG (AID 2283513). An outline of the steps:
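HepaRG, 48 h exposure, 8-pt half-log series top 100 uM, 0.5% DMSO, duplicate. JUN mRNA by qRT-PCR (Fluidigm), housekeeping-normalized (ACTB/GAPDH/POLR2A); bidirectional curve fit vs DMSO baseline.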

Read-out in experiment [4]: Lipase C (LIPC), LIPC (gene 3990)
The experiment is described as follows: LTEA_HepaRG_LIPC: Life Technologies and Expression Analysis (LTEA) Assay for Lipase C (LIPC) using HepaRG (AID 2283514). The method in brief: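 HepaRG, 48 h exposure, 8-pt half-log series from 100 uM in 0.5% DMSO, duplicates. Readout: LIPC mRNA by Fluidigm qRT-PCR, housekeeping-normalized (ACTB/GAPDH/POLR2A). Gain or loss fitted bidirectionally against DMSO baseline.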

Read-out in experiment [5]: MicroRNA 122 (MIR122), gene 406906
Kind of experiment: LTEA_HepaRG_MIR122: Life Technologies and Expression Analysis (LTEA) Assay for MicroRNA 122 (MIR122) using HepaRG (AID 2283516). Note: the transcript read is the microRNA miR-122. An outline of the steps: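 qRT-PCR read-out (TaqMan, Fluidigm array), normalized to three housekeeping genes; HepaRG cells dosed 48 h at 8 concentrations up to 100 uM in 0.5% DMSO, duplicate; gain or loss fitted against DMSO baseline.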

Read-out in experiment [6]: matrix metalloproteinase-10 (MMP10), MMP10 (gene 4319)
Kind of experiment: LTEA_HepaRG_MMP10: Life Technologies and Expression Analysis (LTEA) Assay for matrix metalloproteinase-10 (MMP10) using HepaRG (AID 2283517). The method in brief:
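Transcript levels come from Fluidigm qRT-PCR normalized to three housekeeping genes, with curves fitted bidirectionally against 0.5% DMSO. Human HepaRG cells were dosed for 48 hours at concentrations up to 100 uM.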

Read-out in the next experiment: MYC, MYC (gene 4609)
Kind of experiment: LTEA_HepaRG_MYC: Life Technologies and Expression Analysis (LTEA) Assay for MYC using HepaRG (AID 2283518). The method in brief:
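MYC transcript changes, up or down relative to 0.5% DMSO, from TaqMan qRT-PCR normalized to three housekeeping genes. Human HepaRG cultures received chemicals for 48 h at eight half-log concentrations up to 100 uM, in duplicate.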

Read-out in experiment [7]: matrix metalloproteinase-3 (MMP3), MMP3 (gene 4314)
Kind of experiment: LTEA_HepaRG_MMP3: Life Technologies and Expression Analysis (LTEA) Assay for matrix metalloproteinase-3 (MMP3) using HepaRG (AID 2283519). The method in brief: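 qRT-PCR read-out of MMP3 mRNA (normalised to three housekeeping genes) in HepaRG liver cells after 48 h chemical exposure; 8-point half-log series, top 100 uM, 0.5% DMSO vehicle. Bidirectional curve fitting against DMSO baseline.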

Read-out in experiment [8]: Paternally Expressed 10 (PEG10), PEG10 (gene 23089)
The experiment is described as follows: LTEA_HepaRG_PEG10: Life Technologies and Expression Analysis (LTEA) Assay for Paternally Expressed 10 (PEG10) using HepaRG (AID 2283520).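 For AC50: differentiated HepaRG human liver cells in serum-free induction medium with 0.5% DMSO; PEG10 transcript by qRT-PCR normalised to ACTB GAPDH and POLR2A.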 An outline of the steps:
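qRT-PCR read-out: PEG10 mRNA normalised to three housekeeping genes, fitted bidirectionally against 0.5% DMSO vehicle. HepaRG cells received test chemicals for 48 h in serum-free induction medium, 8 points, top 100 uM, half-log steps.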

Read-out in experiment [9]: Lipoprotein lipase (LPL), LPL (gene 4023)
Kind of experiment: LTEA_HepaRG_LPL: Life Technologies and Expression Analysis (LTEA) Assay for Lipoprotein lipase (LPL) using HepaRG (AID 2283515). The method in brief:
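HepaRG, 48 h exposure, 8-pt half-log dilutions from 100 uM, 0.5% DMSO vehicle, duplicates; qRT-PCR (Fluidigm array) of LPL mRNA vs housekeeping genes; bidirectional curve fit relative to DMSO baseline.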

The source made the active and inactive calls. Rule for the calls: active = hit-call score of the fitted dose curve at least 0.9, where 1 is the maximum; inactive = score below 0.9.

Regarding `NC(=O)N1c2ccccc2C=Cc2ccccc21`, the compound was classed as inactive in [1], in experiment [2], in [3], in experiment [4], in experiment [5] and in [6]. In addition, the outcome is “inactive” with MYC, MYC (gene 4609); “inactive” in experiment [7]; “inactive” in experiment [8].
Consider `NC(N)=O`, for which the result in experiment [1], in [2], in experiment [3], in experiment [4], in experiment [5] and in experiment [6] was inactive. Moreover, the outcome in the experiment with MYC, MYC (gene 4609) was “inactive”; in [7], “inactive”; in experiment [8], “inactive”.
In the case of `CCCCCCOC(=O)CC(CC(=O)OCCCCCC)(OC(=O)CCC)C(=O)OCCCCCC`, the compound was classed as inactive in experiment [1], in experiment [2], in [3], in [4], in experiment [5] and in experiment [6]. Besides, the outcome with MYC, MYC (gene 4609) was “inactive”; in [7], “inactive”; in experiment [8], “inactive”.
Take `OC(CCl)CCl`: the compound was classed as inactive in experiment [1], in experiment [2], in [3], in [4], in [5] and in experiment [6]. Further, the outcome with MYC, MYC (gene 4609) is “inactive”; in experiment [7] it was “inactive”; in [8] it was “inactive”.
Turning to `Cc1nccn1-c1ccc(Sc2cccc(C3(C(N)=O)CCOCC3)c2)cc1`, the call in [1] and in experiment [7] was inactive. Also, the AC50 was 19.4 µM (active) in [3]; 12.2 µM (active) in experiment [4]; 0.913 µM (active) in [9]; 15.1 µM (active) in experiment [5]; 17.6 µM (active) in [6]; 9.67 µM (active) with MYC, MYC (gene 4609). Besides, the AC50 in experiment [8] was 2.9 µM (active).
As for `Cc1ncc([C@@H](CCCCCCc2ccc3c(n2)NCCC3)CC(=O)O)cn1`, the call in [1], in experiment [2], in experiment [3], in [4], in experiment [5] and in experiment [6] was inactive. In addition, the outcome with MYC, MYC (gene 4609) was “inactive”; in experiment [8], “inactive”. Further, the AC50 in experiment [7] was 0.145 µM (active).
In the case of `CCOC(N)=O`, the compound was called inactive in experiment [1], in [2], in experiment [3], in experiment [4], in experiment [5] and in experiment [6]. The outcome is “inactive” in the experiment with MYC, MYC (gene 4609); “inactive” in [7]; “inactive” in [8].
For the compound `CC(C)CC(C)O` (stereo not given), the outcome in experiment [1], in [2], in experiment [3], in [4], in experiment [5] and in experiment [6] was inactive. Besides, the outcome is “inactive” with MYC, MYC (gene 4609); “inactive” in experiment [7]; “inactive” in experiment [8].
Consider `O=C(O)c1cccc(C(=O)O)c1`, for which the result in experiment [1], in experiment [2], in experiment [3], in [4], in experiment [5] and in experiment [6] was inactive. Also, the outcome with MYC, MYC (gene 4609) was “inactive”; in [7], “inactive”; in experiment [8], “inactive”.
Take `O=C1CN(N=Cc2ccc([N+](=O)[O-])o2)C(=O)N1`: the compound was called inactive in experiment [1], in experiment [3], in experiment [4], in [5], in experiment [6] and in [7]. For the same compound, in experiment [8], the call was inactive. Further, the AC50 is 91.3 µM (active) in [9] and 80.1 µM (active) with MYC, MYC (gene 4609).
On to `OC[C@H]1O[C@@H]2O[C@H]3[C@H](O)[C@@H](O)[C@@H](O[C@H]4[C@H](O)[C@@H](O)[C@@H](O[C@H]5[C@H](O)[C@@H](O)[C@@H](O[C@H]6[C@H](O)[C@@H](O)[C@@H](O[C@H]7[C@H](O)[C@@H](O)[C@@H](O[C@H]1[C@H](O)[C@H]2O)O[C@@H]7CO)O[C@@H]6CO)O[C@@H]5CO)O[C@@H]4CO)O[C@@H]3CO`, for which the result in experiment [1], in experiment [2], in experiment [3], in experiment [4], in experiment [5] and in experiment [6] was inactive. Moreover, the outcome with MYC, MYC (gene 4609) was “inactive”; in experiment [7], “inactive”; in experiment [8], “inactive”.
Consider `c1ccc2cc3ccccc3cc2c1`, for which the call in experiment [1], in experiment [2], in experiment [3], in [4], in experiment [5] and in [6] was inactive. For the same compound, the outcome was “inactive” with MYC, MYC (gene 4609); “inactive” in [7]; “inactive” in experiment [8].
Take `OCCOCCOCCO`: the call in experiment [1], in [2], in experiment [3], in experiment [4], in experiment [5] and in experiment [6] was inactive. Further, the outcome was “inactive” in the experiment with MYC, MYC (gene 4609); “inactive” in experiment [7]; “inactive” in experiment [8].
As for `CCCCN1C(=O)[C@@H]([C@H](O)C2CCCCC2)NC(=O)C12CCN(Cc1ccc(Oc3ccc(C(=O)O)cc3)cc1)CC2`, the concentration at half-maximal activity (AC50) in experiment [1] is 0.391 µM (active); in experiment [4] it was 3.67 µM (active); in experiment [9] it was 1.71 µM (active); in experiment [5] it was 3.52 µM (active); in [6], 11.9 µM (active); with MYC, MYC (gene 4609) it was 7.67 µM (active). Moreover, the AC50 in experiment [7] is 0.267 µM (active); in experiment [8] it was 1.01 µM (active). Besides, the call in experiment [2] and in experiment [3] was inactive.
`CC1(C)C(=O)N(Cl)C(=O)N1Cl`: the compound was classed as inactive in experiment [1], in experiment [3], in [4], in experiment [9], in [5] and in [6]. For the same compound, the outcome was “inactive” with MYC, MYC (gene 4609); “inactive” in [7]; “inactive” in experiment [8].
As to `CCOc1ccc2[nH]cc(C(=O)NCc3ccccc3)c(=O)c2n1`, the result in [1], in experiment [3], in [4], in experiment [9], in experiment [5] and in [6] was inactive. For the same compound, the outcome was “inactive” with MYC, MYC (gene 4609) and “inactive” in experiment [7]. For the same compound, the AC50 is 12.1 µM (active) in experiment [2] and 50 µM (active) in experiment [8].
For `NC(=O)N(O)[C@@H]1COc2cc(OCc3ccccc3)ccc21`, the outcome in experiment [1], in experiment [3], in [4], in experiment [9], in experiment [5] and in [6] was inactive. In addition, the outcome is “inactive” in the experiment with MYC, MYC (gene 4609); “inactive” in experiment [7]; “inactive” in [8].

For the origin of these results see PubChem BioAssay (EPA / NIEHS).
